Measured values taken from the supplement of paper PMC6555819.

Key:
Assay in all cases: PBM binding z-score (relative to random genomic background probes); higher = stronger binding; sequences stand for … in GC…GCGATTGACAGCGTAGAATGAAGG
[1] = test system: FXR:RXRa (NR concentration 270 nM, RXRa partner concentration 90 nM)
Outline: (§1)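 Binding z-scores take random background probes as their reference. They come from custom Agilent 4×180K protein-binding microarrays incubated 1 h with ligand-free nuclear receptor dimers, with antibodies against each partner (one per run) detecting binding. Scanned fluorescence was regression-normalized.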

[2] = test system: LXRa:RXRa (NR concentration 270 nM, RXRa partner concentration 90 nM)
Outline: as §1

[3] = test system: LXRa homodimer (NR concentration 270 nM)
Outline: as §1

[4] = test system: LXRb:RXRa (NR concentration 270 nM, RXRa partner concentration 90 nM)
Outline: as §1

[5] = test system: LXRb homodimer (NR concentration 270 nM)
Outline: as §1

[6] = test system: PPARa:RXRa (NR concentration 270 nM, RXRa partner concentration 90 nM)
Outline: as §1

[7] = test system: PPARg:RXRa (NR concentration 180 nM, RXRa partner concentration 90 nM)
Outline: as §1

[8] = test system: PPARg:RXRa 270nM:90nM, anti-RXR (NR concentration 270 nM, RXRa partner concentration 90 nM)
Outline: as §1

[9] = test system: PPARg:RXRa 30nM:10nM, anti-RXR (NR concentration 30 nM, RXRa partner concentration 10 nM)
Outline: as §1

[10] = test system: PPARg:RXRa 90nM:30nM, anti-RXR (NR concentration 90 nM, RXRa partner concentration 30 nM)
Outline: as §1

[11] = test system: PPARg:RXRa DBDmut IVT, anti-RXR (DBD mutation: RXRa K156A/R161A, NR concentration 270 nM, RXRa partner concentration 90 nM)
Outline: as §1

[12] = test system: PPARg:RXRa IVT, anti-PPARg (NR concentration 270 nM, RXRa partner concentration 90 nM)
Outline: as §1

[13] = test system: PPARg DBDmut:RXRa IVT, anti-PPARg (DBD mutation: PPARg1 K132A/R137A, NR concentration 270 nM, RXRa partner concentration 90 nM)
Outline: as §1

[14] = test system: PPARg DBDmut IVT, anti-PPARg (DBD mutation: PPARg1 K132A/R137A, NR concentration 270 nM)
Outline: as §1

[15] = test system: PPARg homodimer (NR concentration 180 nM)
Outline: as §1

[16] = test system: PXR:RXRa (NR concentration 270 nM, RXRa partner concentration 90 nM)
Outline: as §1

[17] = test system: PXR homodimer (NR concentration 270 nM)
Outline: as §1

[18] = test system: RARa:RXR (NR concentration 270 nM, RXRa partner concentration 90 nM)
Outline: as §1

[19] = test system: RARa homodimer (NR concentration 270 nM)
Outline: as §1

[20] = test system: RARb:RXRa (NR concentration 270 nM, RXRa partner concentration 90 nM)
Outline: as §1

Sequence | PBM binding z-score [1] | PBM binding z-score [2] | PBM binding z-score [3] | PBM binding z-score [4] | PBM binding z-score [5] | PBM binding z-score [6] | PBM binding z-score [7] | PBM binding z-score [8] | PBM binding z-score [9] | PBM binding z-score [10] | PBM binding z-score [11] | PBM binding z-score [12] | PBM binding z-score [13] | PBM binding z-score [14] | PBM binding z-score [15] | PBM binding z-score [16] | PBM binding z-score [17] | PBM binding z-score [18] | PBM binding z-score [19] | PBM binding z-score [20]
CTACCAAGGTGAACAAGGTCGTTGTTTACTATTC | 1.24 | 1.22 | -0.0325 | 1.85 | -0.465 | 2.46 | 0.787 | 1.29 | -0.0619 | 0.702 | 2.55 | 2.57 | 0.468 | 0.107 | 0.724 | 2.78 | 1.16 | 2.27 | -0.486 | 2
AGTCAAAGTTCAGGACGCGGTAACGTAAAGCACG | 3.88 | 3.44 | 1.09 | 1.68 | 0.0515 | 3.08 | 4.39 | 4.71 | 1.96 | 3.51 | -0.435 | 1.23 | -0.53 | -0.304 | 1.62 | 2.37 | 0.876 | 2.21 | 0.353 | 4.19
CGAACGAGGGCATGAGTTTATAGCAAATGCCGAT | 0.448 | 0.306 | -0.244 | 0.294 | -1.03 | 1.43 | 1.45 | 1.38 | 0.138 | 0.962 | 3.26 | 2.5 | 0.366 | -0.357 | 0.413 | 1.65 | 1.18 | 0.678 | -0.149 | 2.11
